30 compounds from PubChem BioAssay (NCATS) can be followed below.

SMILES strings stand for the structures. Values without a mark were called inactive. Active and inactive are the calls of the source. Calls come from the whole dose curve; as a rule, active = well fitted curve in the direction sought with a large enough effect; inactive = no such curve, though single readings can be large or run the other way.

The target of this assay is Alpha-galactosidase A (Homo sapiens) (UniProt P06280). The assay is described as follows: Counterscreen for Glucocerebrosidase Inhibitors: qHTS Assay for Human alpha-Galactosidase at pH 4.5 (AID 992). Note: 0% is about no effect. Conditions: purified enzyme, fluorogenic substrate; series mostly up to 76.9 µM; activity change, negative = inhibition: at the top concentration. Put shortly: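 Steps: enzyme (2 nM final), then compound across 0.7 nM to 77 uM, then 80 uM fluorogenic galactopyranoside substrate; incubate 20 min at room temperature; quench at pH 10; measure fluorescence at 365/440 nm.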
Alpha-galactosidase A (Homo sapiens), sequence (P06280 whole entry, looked up): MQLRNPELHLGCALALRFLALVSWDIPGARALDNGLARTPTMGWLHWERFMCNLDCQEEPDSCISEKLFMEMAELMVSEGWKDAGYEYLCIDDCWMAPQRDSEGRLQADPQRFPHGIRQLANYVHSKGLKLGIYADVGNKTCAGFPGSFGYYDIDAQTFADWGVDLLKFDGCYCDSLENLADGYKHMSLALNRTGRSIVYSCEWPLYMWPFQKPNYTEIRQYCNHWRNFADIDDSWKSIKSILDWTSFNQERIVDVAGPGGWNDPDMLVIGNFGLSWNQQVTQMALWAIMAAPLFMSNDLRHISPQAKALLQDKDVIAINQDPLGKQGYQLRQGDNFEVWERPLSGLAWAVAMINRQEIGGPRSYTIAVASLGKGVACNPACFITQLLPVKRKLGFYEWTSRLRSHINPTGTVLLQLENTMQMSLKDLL
For `NCCCCC(=O)O`, the “activity change, negative = inhibition” value was -2.21%.

Turning to `CN(C)c1nc(N)c(C(=O)N=C(N)N)nc1Cl`, the “activity change, negative = inhibition” value was -6.83%.

Regarding `O=C1NC(O)=NC1(c1ccccc1)c1ccccc1`, the “activity change, negative = inhibition” value was -3.61%.

Take `Oc1cc2c(cc1O)CN(C(=S)NCCc1ccc(Cl)cc1)CCC2`: the “activity change, negative = inhibition” value was -1.03%.

`C[N+]1(C)CCC(OC(=O)C(c2ccccc2)c2ccccc2)CC1`: the “activity change, negative = inhibition” value was -2.79%.

On to `CN(C)c1nc2c(Br)c(Br)c(Br)c(Br)c2[nH]1`, for which the “activity change, negative = inhibition” value was -0.737%.

Consider `CCCn1c(=O)c2[nH]c(-c3ccc(OCC(=O)NCCN)cc3)nc2n(CCC)c1=O`, for which the “activity change, negative = inhibition” value was 1.43%.

For `O=C(O)c1cc(=O)c2ccccc2[nH]1`, the “activity change, negative = inhibition” value is -0.305%.

Turning to `N.N.O=C(O)C1(C(=O)O)CCC1.[Pt]`, the “activity change, negative = inhibition” value is -21.2%.

As for `CCCCN1CCC(n2c(=O)[nH]c3ccccc32)CC1`, the “activity change, negative = inhibition” value is -1.45%.

On to `O=c1[nH]c2ccccc2n1CCCN1CCN(C(c2ccccc2)c2ccccc2)CC1`, for which the “activity change, negative = inhibition” value is -6.65%.

Take `Clc1ccc(N2CCN(Cc3c[nH]c4ncccc34)CC2)cc1`: the “activity change, negative = inhibition” value was -5.67%.

Turning to `COC1=C(OC)C(=O)c2ccccc2C1=O`, the “activity change, negative = inhibition” value was -0.807%.

As to `N[C@H](CCCP(=O)(O)O)C(=O)O`, the “activity change, negative = inhibition” value is 3.18%.

For `COc1cc2c(CCNC(C)=O)c[nH]c2cc1Cl`, the “activity change, negative = inhibition” value was -2.22%.

Regarding `NCCSSCCN`, the “activity change, negative = inhibition” value was -0.459%.

On to `COc1ccccc1N1CCN(CCCCNS(=O)(=O)c2cccc3c(N(C)C)cccc23)CC1`, for which the “activity change, negative = inhibition” value is -6.15%.

Take `Fc1ccc(C(OCCCc2cnc[nH]2)c2ccc(F)cc2)cc1`: the “activity change, negative = inhibition” value was -7.23%.

Regarding `CN1[C@@H]2CC[C@H]1CC(OC(c1ccccc1)c1ccccc1)C2` (stereo not given in full), the “activity change, negative = inhibition” value is -5.29%.

Regarding `CCN1/C(=C/C(C)=O)Sc2ccc(OC)cc21`, the “activity change, negative = inhibition” value is -12.2%.

On to `Brc1c(Br)c(Br)c2n[nH]nc2c1Br`, for which the “activity change, negative = inhibition” value is 0.18%.

In the case of `O=S(=O)(c1cccc2c(I)cccc12)N1CCCNCC1`, the “activity change, negative = inhibition” value is -3.83%.

As for `O=C(O)c1cc(=O)c2c(Cl)cc(Cl)cc2[nH]1`, the “activity change, negative = inhibition” value is -0.715%.

Take `CN=c1nc(-c2ccccc2)n(-c2ccccc2)s1`: the “activity change, negative = inhibition” value was 3.07%.

As to `CN1CCc2cc(NC(=O)Nc3cccnc3)ccc21`, the “activity change, negative = inhibition” value was -4.81%.

With `C=C[C@H]1CN2CC[C@@H]1C[C@@H]2[C@@H](O)c1ccnc2ccc(OC)cc12`, the outcome was inactive.

Regarding `O=C(c1cc(O)c(O)c([N+](=O)[O-])c1)c1ccccc1F`, the “activity change, negative = inhibition” value is -4.46%.

As to `Cc1cc(NC(=O)Nc2ccc3c(ccn3C)c2)sn1`, the “activity change, negative = inhibition” value is -1.58%.

As for `NCCNC(=O)c1ncsc1-c1cccc(F)c1`, the “activity change, negative = inhibition” value is -1.14%.

For `O=c1[nH]c2cc(Cl)c(Cl)cc2[nH]c1=O`, the “activity change, negative = inhibition” value was -4.98%.
